Tb PYK inh = blocks Trypanosoma brucei pyruvate kinase; TbPYK enzyme, Kinase-Glo Plus ATP luminescence, 45 min; Potency, µM (doses to about 76.8 µM), inactives show at the highest dose activity, negative = inhibition, actives largely listed as inhibitors; 410,000 compounds, 0.12% hits; further: potency means the concentration at half of the fitted maximal effect; nearly all actives have a fitted effect of over 50% in size
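Assay buffer: 50 mM TEA pH 7.2, 100 mM KCl, 10 mM MgCl2, 0.05% BSA, 0.01% Tween-20. Pyruvate kinase from T. brucei plus substrate met compound, then ADP (130 uM final). Luminescence was read post 45 min RT.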
Giardia FBPA inh = Giardia lamblia aldolase inhibition; AID 2451; 290,000 compounds, 0.71% hits; A8B2U2; Potency, µM (highest dose often 59.6 µM), inactives show top-dose activity, negative = inhibition, actives largely listed as inhibitors; purified Giardia FBPA; further: potency means the concentration at half of the fitted maximal effect; nearly all actives have a fitted effect of over 55% in size
Target sequence (A8B2U2 whole entry, looked up): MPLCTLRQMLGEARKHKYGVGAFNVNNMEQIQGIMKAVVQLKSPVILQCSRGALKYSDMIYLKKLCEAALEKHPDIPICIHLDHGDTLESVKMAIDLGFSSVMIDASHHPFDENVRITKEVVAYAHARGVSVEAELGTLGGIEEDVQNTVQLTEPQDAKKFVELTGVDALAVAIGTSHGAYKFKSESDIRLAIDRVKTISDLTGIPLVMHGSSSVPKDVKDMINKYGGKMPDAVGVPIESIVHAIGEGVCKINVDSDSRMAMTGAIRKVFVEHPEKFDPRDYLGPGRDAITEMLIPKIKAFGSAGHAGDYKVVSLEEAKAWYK
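40 nM FBPA preincubated 10 min at RT with compound (up to 57.5 uM final), then substrate plus GAPDH/TPI/NAD/arsenate coupling and diaphorase/resazurin added. Fluorescence read after 20 min at RT, 525/598 nm.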
Sm TGR block = inhibitors of Schistosoma mansoni thioredoxin glutathione reductase; purified TGR, DTNB reduction, TNB absorbance 405 nm; Potency, µM (top dose mostly 114 µM), inactives show top-dose activity change, negative = inhibition, actives largely listed as inhibitors; 360,000 compounds, 3% hits; further: potency means the concentration at half of the fitted maximal effect; nearly all actives have a fitted effect of over 60% in size
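First, TGR (20 nM dispensed) and NADPH were mixed with compound. Second, a 15 min room-temperature incubation followed. Third, further NADPH and then DTNB were added to start the reaction. Finally, TNB absorbance was monitored kinetically.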
HCMV inh = human cytomegalovirus inhibition. 410,000 compounds, 4.5% hits. activity change, negative = inhibition, % at 57.5 µM. HFF cells, HCMV-luciferase reporter, 72 h; stronger effect = lower value; in the data active means activity change below about -60%; inconclusive means no clear call, values can overlap the other calls; inactive means above about -39%
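Compounds were evaluated in HFFs infected with an HCMV luciferase reporter virus (MOI 1 PFU/cell). Luciferase in lysates collected 72 h post infection served as the replication measure.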
FMDV inh = foot and mouth disease virus antiviral activity | FMDV antiviral cell-based qHTS | Potency, µM (top dose mostly 57.9 µM), for the others: at the highest dose activity change, negative = inhibition, hits mostly inhibitors | 410,000 compounds, 1.2% hits; calls by dose curve; tested in HEK293T cells; further: read-out not given here; potency means the concentration at half of the fitted maximal effect; nearly all actives have a fitted effect of over 45% in size
RE007 growth inh = less growth of the S. pombe RE007 Vpr strain. Potency, µM (doses to about 92.2 µM), inactives show top-dose activity change, negative = less growth, most hits filed as inhibitors. 360,000 compounds, 0.21% hits. S. pombe RE007 Vpr strain, BacTiter-Glo ATP luminescence, 24 h; active means well fitted falling curve with a large enough effect; inconclusive means small, poorly fitted or top-dose-only effect; inactive means no such curve, though single readings can be large or run the other way; further: potency means the concentration at half of the fitted maximal effect; nearly all actives have a fitted effect of over 50% in size
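Fission yeast RE007 carrying one integrated HIV-1 vpr copy, seeded at OD 0.01 in PMG+AL medium with 23 nL pinned compound. Grown 24 h at 30 degrees; viability read by BacTiter-Glo luminescence after 5 min.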
Active calls of the source: *; ? = inconclusive; / = not tested or not shown. Compounds with a hit are over-represented: about 7.7% of the library has one in this group of screens. Unless noted, the call rests on the fitted dose curve; in most records, active means well fitted curve in the direction sought with a large enough effect; inconclusive means small, poorly fitted or top-dose-only effect, or another doubt; inactive means no such curve, though single readings can be large; an effect the other way counts as inactive or inconclusive. On the % scale 0 is the no-effect control and ±100 the full control effect.

SMILES | Tb PYK inh | Giardia FBPA inh | Sm TGR block | HCMV inh | FMDV inh | RE007 growth inh
COc1ccccc1C(=O)Nc1ccc(-c2nc3ccccc3s2)c(C)c1 | -4% | / | 6% | -18 | 15% | /
c1csc(CCNc2ncnc3sc4c(c23)CCC4)c1 | -1% | 5% | 5% | -89* | 13µM* | -16%
CSCC(=O)Nc1cc(C)on1 | 3% | 5% | 11% | 37 | -7% | 8%
COc1ccc2cc(/C=N/NC(=O)CN(c3ccccc3OC)S(=O)(=O)c3ccccc3)c(Cl)nc2c1 | / | / | / | 0 | / | /
CC(=O)Nc1c([N+](=O)[O-])cc(C)c(Cl)c1[N+](=O)[O-] | 6% | 1% | -31% | -77* | -13% | -15%
CC1=NNC(=O)C1C(c1ccc(Cl)cc1)C(C#N)C#N (stereo not given) | -3% | -4% | 11µM* | -15 | -24% | -21%
Cc1nc(NS(=O)(=O)c2ccccc2)sc1NC(=O)Nc1ccc(Cl)cc1 | 1% | -15% | 5.6µM* | -32 | 30% | -2%
Cc1cccc(CNc2ncnc3ccc(-c4cccc(Cl)c4)cc23)c1 | / | / | -16% | / | / | /
CCN(CC)S(=O)(=O)c1ccc2[nH]cc(C(=O)NCCN3CCCCCC3)c(=O)c2c1 | -9% | -7% | -15% | -17 | -3% | -7%
CC(C)(C)c1cc(CN2CCCCC2)cc(C(C)(C)C)c1O | / | ? | 45µM* | 30 | / | /
Clc1ccc(COc2cccc(CNCc3ccncc3)c2)cc1 | -2% | -3% | 7% | -75* | ? | -13%
CC(=O)N1CCc2cc(S(=O)(=O)C(C)CC(=O)NCc3ccc(C)o3)ccc21 (stereo not given) | -1% | 0% | ? | 4 | -4% | -8%
COc1ccc(OC2CCN(S(=O)(=O)c3ccc(C(C)=O)cc3)CC2)cc1 | 2% | -5% | 3% | -63* | -21% | -1%
CC1CCCCN1CCCNC(=O)c1cc(Sc2ccc(Cl)cc2)nc2ccccc12 (stereo not given) | 3% | / | -1% | -21 | -17% | /
Cc1ccc(C)c(N2C(=O)N(Cc3cc(=O)n4ccccc4n3)c3ccccc3S2(=O)=O)c1 | -1% | / | -4% | ? | ? | /
S=C(NCCc1ccccc1)NC1CCC(NC(=S)NCCc2ccccc2)CC1 (stereo not given) | 5% | 8% | / | ? | -3% | 9%
O=C(Nc1nc(-c2ccc([N+](=O)[O-])cc2)cs1)C1=COCCO1 | -9% | / | / | -31 | -17% | ?
CSCCC(NS(=O)(=O)c1ccc2c(c1)oc(=O)n2C)C(=O)N1CCN(c2cc(Cl)ccc2C)CC1 (stereo not given) | 0% | / | -2% | 22 | -14% | /
CCOc1ccc2c(c1)C(C)=CC(C)(C)N2S(=O)(=O)c1ccc(NC(C)=O)cc1 | 3% | 3% | -23% | ? | 10% | -3%
CC[n+]1c(/C=C/N(C)c2ccccc2)n(-c2ccccc2)c2ccc(-c3nc4ccccc4s3)cc21 | -14% | -13% | -31% | / | 6.3µM* | -14%
Cc1c(-c2nc(-c3ccc(C(C)(C)C)cc3)no2)n(C)oc1=O | -2% | -2% | -7% | 97 | 63µM* | 2%
CCN1CCc2c(sc(-n3cccc3)c2C(C)NC(=O)Nc2cc(Cl)c(OC)cc2OC)C1 (stereo not given) | -5% | / | -6% | 21 | 2% | /
COc1ccc(O)c(O)c1/C=C1\[C@@H](C)CCC2C(C)(C)CCC[C@]12C (stereo not given in full) | / | / | / | 3 | / | /
O=C(CCS(=O)(=O)c1nc(-c2cccs2)cc(C(F)(F)F)n1)Nc1ccc(OC(F)(F)F)cc1 | ? | / | -6% | 38 | -19% | /
Cc1c(Nc2cc(Cl)c3nonc3c2[N+](=O)[O-])c(=O)n(-c2ccccc2)n1C | ? | -14% | -18% | 89 | 14µM* | 0%
SMILES | Tb PYK inh | Giardia FBPA inh | Sm TGR block | HCMV inh | FMDV inh | RE007 growth inh
N#CCC(=O)Nc1ccc(C(=O)NNC(=S)NC2CC2)cc1 | -4% | / | -8% | -97* | 6% | 25%
COc1ccc(-c2cc(C(=O)Nc3cccc(O)c3)no2)cc1 | -13% | 1% | -6% | -11 | 20µM* | -5%
Cc1ccc(CCC(=O)Nc2ncc(Cc3cccc(Cl)c3Cl)s2)o1 | -7% | 4% | 11% | -64* | -21% | /
NC(=O)CN1C(=O)C(O)(CC(=O)/C=C\C=C\c2ccccc2)c2ccccc21 (stereo not given) | 0% | -1% | -12% | -70* | 0% | 21%
COc1ccc(-c2cc(C3C4C=CCCC4(C)C(=O)N3Cc3ccccc3)ccc2F)cc1 (stereo not given) | / | 4% | / | / | / | /
CCc1ccc2[nH]c(=O)c(C(c3nnnn3CCOC)N3CCN(c4ccccc4)CC3)cc2c1 (stereo not given) | -14% | -24% | 45µM* | 28 | 0% | -5%
CCOc1cc(/C=C2\C(=O)ON=C2C)ccc1OCc1ccccc1 | -30% | -7% | -5% | -76* | 28µM* | 0%
Cc1ccc(/C=C/C(=O)c2ccc([N+](=O)[O-])o2)cc1 | -7% | / | 14µM* | -79* | ? | 13%
COc1ccc(CN2CCN(C(=O)c3ccc(S(=O)(=O)N4CCCCCC4)cc3)CC2)cc1F | 1% | / | -19% | -77* | 14µM* | 5%
CCNc1nc(NCC)n2c(SCC(=O)Nc3cccc(Cl)c3)nnc2n1 | -7% | / | -6% | / | -21% | 2%
FC(F)(F)c1ccc(C2[C@H]3CN(CC4CCCCC4)[C@H](c4ccccc4)C34CC2(c2ccccc2)C4)cc1 (stereo not given in full) | / | 0% | / | / | / | /
COc1ccc(CNC(=O)COC(=O)C2CCC(C(C)(C)C)CC2)cc1 (stereo not given) | 19% | 12% | -8% | -77* | ? | -3%
O=C(NCC(=O)N(Cc1cccs1)C(C(=O)NC1CCCCC1)c1ccncc1)c1ccco1 (stereo not given) | 0% | -7% | 45µM* | -15 | -13% | -1%
c1ccc2c(c1)OCC(c1csc3ncnc(N4CCOCC4)c13)O2 (stereo not given) | 0% | 6% | 8% | -60* | / | 11%
COc1ccc(/C=C/C(=O)N2CCc3c(cnc(C)c3CNC(=O)c3ccsc3)C2)cc1OC | / | / | / | / | -9% | /

Assay outcomes: PubChem, National Center for Advancing Translational Sciences (NCATS)
